Compound activity deposited in PubChem BioAssay by National Center for Advancing Translational Sciences (NCATS).
Compounds with a hit are over-represented: about 9.3% of the library has one in this group of screens.
Vaccinia Venus: vaccinia inhibition (Venus reporter); AID 720580; Potency, µM (doses to about 36.5 µM), most hits filed as inhibitors; Vaccinia virus Venus reporter expression, fluorescence; 330,000 compounds, 0.46% hits; calls by dose curve; tested in A549 cells; note: nearly all actives have a fitted effect of over 30% in size
HCV inhibitor: HCV inhibition; Huh7.5.1 HCVcc-Cre infection, luciferase reporter, 44 h; Potency, µM (doses to about 41.8 µM), actives largely listed as inhibitors; 340,000 compounds, 3.4% hits
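Reporter virus HCVcc-Cre (~0.5 moi) infects cells exposed to compound; seeding density 1,000 cells/well with 4 h settling beforehand. Luminescence, 15 sec read, taken 44 h post-infection following a 15 min RT substrate incubation.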
HCMV inh: inhibitors of human cytomegalovirus; 410,000 compounds, 4.5% hits; HFF cells, HCMV-luciferase reporter, 72 h; stronger effect = lower value; activity change, negative = inhibition, % at 57.5 µM; in the data active = activity change below about -60%; inconclusive = no clear call, values can overlap the other calls; inactive = above about -39%
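HFF cells seeded 16 h at 37C, treated with compounds, infected with luciferase-reporter HCMV at MOI 1 PFU/cell; luciferase read at 72 h post infection, normalized to buffer-only and Salinomycin controls.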
Vaccinia mCherry: inhibitors of vaccinia virus infection (mCherry reporter signal); Potency, µM (highest dose often 36.5 µM), usual class: inhibitors; 310,000 compounds, 0.63% hits; Vaccinia virus mCherry reporter infection, fluorescence; calls by dose curve; tested in A549 cells; note: nearly all actives have a fitted effect of over 35% in size
FMDV antiviral: blocks foot and mouth disease virus; FMDV antiviral cell-based qHTS; Potency, µM (titrated, usually from 57.9 µM), actives largely listed as inhibitors; 410,000 compounds, 1.2% hits; calls by dose curve; tested in HEK293T cells; note: read-out not given here; nearly all actives have a fitted effect of over 45% in size
Sm TGR inh: S. mansoni TGR enzyme inhibition; purified TGR, DTNB reduction, TNB absorbance 405 nm; Q962Y6; 360,000 compounds, 3% hits; Potency, µM (highest dose often 114 µM), actives largely listed as inhibitors; note: nearly all actives have a fitted effect of over 60% in size
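First, TGR (20 nM dispensed) and NADPH were mixed with compound. Second, a 15 min room-temperature incubation followed. Third, further NADPH and then DTNB were added to start the reaction. Finally, TNB absorbance was monitored kinetically.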
Hits are given with their value; i = inactive; ? = inconclusive; nt = not tested or not shown; [ ] = remark or other dose. Unless noted, calls come from the whole dose curve; as a rule, active = well fitted curve in the direction sought with a large enough effect; inconclusive = small, poorly fitted or top-dose-only effect, or another doubt; inactive = no such curve, though single readings can be large; an effect the other way counts as inactive or inconclusive.

SMILES	Vaccinia Venus	HCV inhibitor	HCMV inh	Vaccinia mCherry	FMDV antiviral	Sm TGR inh
COc1ccccc1-n1cc(-c2ccccc2)[nH]c1=S	nt	i	i	nt	?	i
O=C(/C(C=Nc1ccc(F)cc1)=C(/O)c1ccco1)C(F)(F)F	i	i	i	i	i	i
COc1cc2c(cc1OC)CN(C(=O)c1nn(Cc3ccccc3)c(=O)c3ccccc13)CC2	?	10µM	?	?	i	i
CCOC(=O)/C=C/[C@@H](CCCCOCc1ccccc1)NC(=O)C(F)(F)F	nt	nt	i	nt	nt	nt
CN(C)/C=N/C(=S)Nc1ccccc1Cl	i	i	i	i	i	nt
N#Cc1cc2cc3c(cc2nc1Cl)OCCO3	i	nt	i	i	i	nt
Cc1nnc(C)c2c(C)n(-c3ccc(Cl)c(N)c3)c(C)c12	i	?	i	i	i	i
COc1ccc(-c2nnc(SCC(=O)Nc3cc(F)ccc3C)o2)cc1	i	i	i	i	i	i
O=C(O)c1cc(-c2ccccc2)c(N2CCOCC2)s1	i	i	i	i	i	i
OCCN1CCN(c2ncnc3c2sc2nc(N4CCOCC4)c4c(c23)CCC4)CC1	?	11µM	i	?	nt	i
COc1ccc(NS(=O)(=O)c2ccc(C(=O)N3CCCCCC3)cc2)cc1	i	14µM	-74	i	i	nt
O=C1CC(N2CCN(c3ccccc3Cl)CC2)C(=O)N1c1cccc(F)c1 (stereo unspecified)	i	i	i	i	i	40µM
COc1ccc(C(=O)C[n+]2cc(-c3ccc(OC)cc3)n3c2CCCC3)cc1	?	i	-67	i	?	i
COc1ccc(-c2nsc(SCC(=O)NCC3CCCO3)n2)cc1 (stereo unspecified)	i	i	-77.3	i	i	i
CCCN(CCC)CCNC(=O)C1CCN(c2nc3ccc(CC)cc3s2)CC1	i[7.34 µM]	nt	-98.3	i[7.34 µM]	i	i
O=C1NC(Cc2ccc(O)cc2)c2nc3ccc(Br)cc3c(=O)n2-c2cc3ccccc3cc21 (stereo unspecified)	?	nt	-93.8	?	?	nt
CCNC(=O)N1CCC(c2nc3ccccc3s2)CC1	i	i	i	i	i	i
COc1ccc(C(=O)NCc2c(C)nn(Cc3ccccc3)c2C)cc1S(=O)(=O)N1CCOCC1	nt	?	-101	nt	i	i
CCc1ccc(NC(=O)CSc2nc3c(sc4ccccc43)c(=O)n2CCN(CC)CC)cc1	i	nt	-60	?	i	i
NS(=O)(=O)c1ccc(CCNC(=O)COC(=O)C2CCN(c3ccc(C(F)(F)F)cn3)CC2)cc1	i	i	i	i	i	i
Cc1ccc2c(c1)N(CCC(=O)NC(C)C)C(=O)CO2	i	i	-76	i	i	i
Cc1ccc([N+](=O)[O-])cc1N=C(c1cccc([N+](=O)[O-])c1)N1CCOCC1	i	i	i	i	i	i
COc1ccc(-n2c(C)cc(C(=O)CCl)c2C)cc1	nt	?	-90	nt	28µM	4µM
Cc1ccc2cc(CN(CCN(C)C)C(=S)Nc3ccccc3)c(=O)[nH]c2c1C	i	10µM	i	i	i	i
O=C(c1cc2cc(F)ccc2[nH]1)N1CCN(C(=O)c2ccco2)CC1	nt	i	i	nt	i	39.8µM
SMILES	Vaccinia Venus	HCV inhibitor	HCMV inh	Vaccinia mCherry	FMDV antiviral	Sm TGR inh
O=C1c2[nH]nc(-c3ccc(Br)cc3)c2C(c2cccc(O)c2)N1c1ccc(Cl)cc1 (stereo unspecified)	?	nt	-105	?	?	i
COc1ccccc1NC(=O)N1CCC(c2nnc(SCC(N)=O)n2C)CC1	nt	i	i	nt	i	i
COCCN(CC(=O)NC1CCCCC1)C(=O)/C=C/C(=O)c1ccc(OC)cc1O	i	?	-112	i	3.2µM	i
CCCOC(=O)c1ccc(Oc2c(-c3ccc(O)cc3O)n[nH]c2C)cc1	?	?	-76.8	nt	i	i
COc1ccc(/C=N\N=C(N)N)cc1	i	?	?	i	i	i
O=C(CSc1c2c(nc3ccc(Cl)cc13)CCCC2)NCc1ccccc1Cl	i	nt	i	i	i	i
O=C(NC1CCCCC1)C(c1cccnc1)N(C(=O)CCl)c1ccc(F)cc1 (stereo unspecified)	?	1.1µM	-99	7.9µM	?	i
COC(=O)c1ccccc1NC1CC(=O)N(c2c(C)cccc2C)C1=O (stereo unspecified)	i	i	i	i	i	7.1µM
COc1ccc(/C=N/NC(=S)Nc2ccccc2)cc1COc1ccc(F)cc1F	i	?	i	i	i	i
Cc1ccc(C2OC3=C(C(=O)CC(C)(C)C3)C(N)=C2C#N)o1 (stereo unspecified)	i	?	i	i	i	i
C/C(=N\NC(=O)c1cccs1)C(C)(C)C	i	i	i	i	i	i
COc1cccc(C(=O)N2CCCC(c3nc(-c4cccs4)no3)C2)c1 (stereo unspecified)	nt	i	-103	nt	i	i
COc1ccc(-n2c(=S)[nH]c3c(oc4ccccc43)c2=O)cc1	i	i	i	i	i	i
O=C(NCCc1ccc(Cl)cc1)c1cnccn1	i	i	i	i	i	i
COc1ccc(C(=O)c2c(-c3cccc(C)c3)oc3ccc(N4CCOCC4)cc23)cn1	i	?	-73	i	i	i
CCOC(=O)C1(CC)Oc2ccccc2C(c2ccc(OC)cc2)=C1C(=O)OC (stereo unspecified)	i	i	i	i	?	nt
Clc1ccc(-c2cc3nc(NCc4cccc(Cl)c4)ccn3n2)cc1	i	nt	i	i	i	nt
CCN(CC)c1nc2c(S(=O)(=O)c3cccc(Cl)c3)nnn2c2ccsc12	i	nt	-61.1	?	i	i
O=C(NCc1ccc(F)cc1)c1cccc2c1C(=O)N(Cc1cccnc1)C2	nt	i	i	nt	i	i
Cc1cccc(NC(=S)NCCc2ccccc2)n1	i	i	-72.4	?	i	?
O=C(COc1ccccc1F)Nc1ccc2c(c1)CCC2	i	i	i	i	i	nt
Cc1ccc(C(=O)NNC(=O)C2CCN(c3nccc(C)n3)CC2)cc1	i	i	i	i	nt	i
C=CCn1c(SCC(=O)NCCOC)nc2scc(-c3ccco3)c2c1=O	i	i	i	i	i	18µM
COc1ccc2[nH]c3c(N4CC(C)OC(C)C4)ncnc3c2c1 (stereo unspecified)	nt	i	?	nt	i	i
O=C(O)/C=C/C=C/c1ccccc1	i	nt	nt	i	?	nt
C=CCn1c(SCC(=O)NCC2CCCO2)nc2scc(-c3ccco3)c2c1=O (stereo unspecified)	i	?	i	i	i	7.9µM
Nc1cc(=O)[nH]c(SCC(=O)N2N=C(c3ccc(Cl)cc3)CC2c2ccco2)n1 (stereo unspecified)	i	i	?	i	i	nt
